Screening data: PubChem BioAssay, several laboratories
In the library only some 2.3% were active in any assay of this set; here they are far more common.
697 NFkB inh: inhibitors of PMA/ionomycin-induced NF-kB reporter, 697 cells, primary screen, B-cell NF-kB inhibitor project, cell-based, luminescence, uHTS; 697 B-cell NF-kB luciferase reporter, 16 h; inhibition, % at 4 µM; AID 435022, 2010; actives 0.33% (n = 330,000); in the data active = inhibition above about 35%
aSyn 5UTR inh: MLPCN primary screen, SNCA 5' untranslated region; alpha-synuclein 5'UTR reporter, inhibitor activity; inhibition, % (tested at 7.5 µM); actives 0.82% (n = 300,000); AID 1813, 2009; in the data active = inhibition above about 60%; inconclusive = no clear call, values can overlap the other calls;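 also: H4 neuroglioblastoma cells stably carrying SNCA 5'UTR luciferase fusion; 0% = DMSO wells and 100% = positive control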
H9c2 TAG inh: inhibitors of triacylglycerol accumulation, primary screen, cell-based, uHTS, fluorescence, H9c2; H9c2 cells, Nile Red lipid (TAG) fluorescence; cells loaded with 200 µM oleic acid; inhibition, % at 12.5 µM; actives 0.66% (n = 230,000);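 active = pattern-corrected inhibition of lipid staining of at least 50% with the nuclear-stain viability signal not falling by more than 50%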;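 also: 0% = DMSO wells and 100% = triacsin C control wells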
Gli-Sufu antag: Gli-Sufu pathway antagonists, primary screen, luciferase luminescence, Sufu-KO-LIGHT cells, uHTS; Sufu-KO-LIGHT fibroblasts, Gli luciferase reporter luminescence; inhibition, % at 5 µM; actives 0.74% (n = 340,000); AID 588413, 2011;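 active = inhibition above about 55%, limit read from the data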;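 also: 0% = DMSO-treated cells and 100% = wells with medium but no cells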
Shn3 inh set2: reduction of Shn3 3'UTR firefly luciferase signal, primary screen, Schnurri-3 inhibitor project, cell-based, Clone20 osteoblasts, set 2 | inhibition, % at 12.5 µM | actives 0.52% (n = 360,000) | Clone20 osteoblast Shn3 3'UTR firefly luciferase, 24 h | AID 588674, 2011;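 active = mean inhibition of at least 75% with every replicate also reaching 75%; inconclusive = mean inhibition at least 75% but some replicate below; inactive = mean inhibition below 75%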;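 also: 0% = median of neutral control wells and 100% = pilot-screen positive control compound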
Jurkat NFkB inh: inhibitors of induced NF-kB luciferase reporter, primary screen, TCR NF-kB activation inhibitor project, cell-based, luminescence, uHTS. Jurkat, PMA/ionomycin-induced NF-kB luciferase reporter. inhibition, % at 4 µM. actives 0.53% (n = 330,000). AID 435003, 2010; in the data active = inhibition above about 50%
Jurkat NFkB conf: PMA/ionomycin-induced NF-kB reporter inhibitors, Jurkat retest, confirmation, T-cell NF-kB inhibitor project, cell-based, luminescence, single concentration; shares compounds with Jurkat NFkB inh; Jurkat NF-kB luciferase, 16 h; inhibition, % at 4 µM; actives 27% (n = 2,700);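 active = inhibition reaching about 45% at 4 µM in either replicate, limit read from the data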;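 also: plate controls were PMA/ionomycin stimulated DMSO wells for no effect and unstimulated DMSO wells for full effect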
697 NFkB conf: PMA/ionomycin-induced NF-kB reporter inhibitors, 697 retest, confirmation, B-cell NF-kB inhibitor project, cell-based, luminescence, single concentration; shares compounds with 697 NFkB inh; 697 B-cell NF-kB luciferase, 16 h; inhibition, % at 4 µM; actives 35% (n = 2,000); AID 449746, 2010; in the data active = inhibition mostly above about 28%, no sharp cut-off; inactive = mostly below about 22%
Gli antag conf: Gli-SUFU pathway antagonists, confirmation, single concentration, luciferase luminescence, Sufu-KO-LIGHT cells; AID 602428, 2012; inhibition, % at 5 µM; shares compounds with Gli-Sufu antag; actives 40% (n = 2,500); Gli luciferase reporter;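 active = mean inhibition at 5 µM reaching about 45%, limit read from the data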;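 also: plate controls were DMSO-treated cells for no effect and wells lacking cells for full effect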
Gli cytotox: cytotoxicity in Sufu-KO-LIGHT cells, confirmation, cytotoxicity control for Gli-SUFU antagonist project, cell-based, ATP luminescence, single concentration; shares compounds with Gli-Sufu antag; cytotoxicity, % at 5 µM; actives 32% (n = 2,500);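 active = mean cytotoxicity at 5 µM above about 25%, limit read from the data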;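 also: cells exposed to compound overnight for roughly 16 to 18 hours; plate controls were DMSO wells with cells for no effect and medium without cells for full effect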
Wnt3a counter: Wnt3a reporter signal inhibition, confirmation, counter-screen for Gli-SUFU antagonist project, Wnt-LIGHT cells, luminescence, single concentration; shares compounds with Gli-Sufu antag; Wnt3a-driven luciferase reporter; inhibition, % at 6.25 µM; actives 20% (n = 2,500);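 active = mean inhibition above about 25%, limit read from the data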
* hit, by the source's call; ? = inconclusive; . = not tested or not shown.

SMILES | 697 NFkB inh | aSyn 5UTR inh | H9c2 TAG inh | Gli-Sufu antag | Shn3 inh set2 | Jurkat NFkB inh | Jurkat NFkB conf | Gli antag conf | Gli cytotox | Wnt3a counter | others
Cc1ccc(N2C(=O)c3ccccc3NC2c2ccccc2O)cc1 (stereo not drawn) | -296 | -39 | . | -55 | -38 | -123 | . | . | . | . | 697 NFkB conf=-103
Cc1ccc(N/C=C/C(=O)c2cccs2)cc1C | -260 | -180 | . | -127 | 25 | -188 | -128 | . | . | . | 697 NFkB conf=-159
COc1ccc(C)cc1NS(=O)(=O)c1ccc(-c2cnc(C3CC3)o2)cc1 | -272 | 102* | . | 66* | 90* | 66* | 68* | 62* | 66* | 15 | 697 NFkB conf=-213
CCOc1cc(S(=O)(=O)NCc2ccncc2)ccc1Cl | 58* | 10 | . | 78* | 83 | 65* | 68* | 79* | 42* | 2 | 697 NFkB conf=98*
CC(C)(C)c1ccc(C(=O)O/N=C(\N)c2ccccn2)cc1 | -63 | 94* | . | 86* | 63 | 59* | 86* | 91* | 19 | 102*
CC(C)n1c(CN(C)Cc2ccccc2)nc2c1c(=O)n(C)c(=O)n2C | 0 | 64* | . | 70* | . | 57* | 53* | 78* | 25 | 48*
CCOc1ccc2nc(NC(=O)COC)sc2c1 | -122 | -97 | 6 | -119 | -37 | -70 | . | . | . | .
Cc1ccc2nc(-c3ccccc3N)[nH]c2c1 | -265 | -2 | -1 | -69 | -26 | -149 | . | . | . | . | 697 NFkB conf=-196
CCN(CC)S(=O)(=O)c1ccc(N/N=C/c2ccc(O)cc2O)nc1 | -66 | 90* | . | 58* | ? | 51* | 14 | 70* | 26* | 79*
O=C(Oc1ccc2ccccc2c1Cl)N1CCCC1 | -386 | -79 | -123 | -99 | -67 | -154 | -101 | . | . | . | 697 NFkB conf=-337
O=C(/C=C\Nc1ccccc1Br)c1ccc2c(c1)OCO2 | -356 | 55 | -1 | -120 | 34 | -169 | -40 | . | . | . | 697 NFkB conf=-213
Cc1cc(NC(=O)CSc2ccc(-c3nc4cc(C)c(C)cc4[nH]3)cn2)no1 | -32 | -100 | . | 97* | -43 | -175 | -86 | 21 | 27* | -206
CCOc1ccccc1CNS(=O)(=O)c1ccc(-c2cnc(C3CC3)o2)cc1 | -58 | 74* | . | 55 | 66 | 57* | 55* | 55* | 59* | -58
Cc1ncoc1C(=O)NC1CCCc2c1cnn2-c1ccc(C(C)(C)C)cc1 (stereo not drawn) | 27 | -12 | -27 | 52 | 76 | 60* | 59* | 45* | 23 | 6
COc1cc2sc3ccc(C#CC4(O)CCCCC4)cc3c(=O)c2cc1OC | -332 | -137 | 25 | -12 | -53 | -297 | -86 | . | . | . | 697 NFkB conf=-411
CCC(C)[C@H](NC(=O)c1cn(CC)c2cc3c(cc2c1=O)OCO3)C(=O)NCCCn1ccnc1 (stereo partly drawn) | -8 | 16 | . | 53 | 16 | 1 | . | 5 | -9 | 18
Nc1nc(Cl)nc2c1ncn2[C@H]1C[C@H](O)[C@@H](CO)O1 | 57* | 84* | 22 | 83* | 88* | 65* | 41 | 68* | 25* | 50* | 697 NFkB conf=68*
COc1ccc(/C=C(/C(=O)c2cccs2)N2C=CC=CC2=C(C#N)C#N)cc1 | . | -102 | . | -14 | 67 | . | . | . | . | .
CCOc1ccc(S(=O)(=O)NCc2ccncc2)cc1 | 100* | 16 | -117 | 82* | 90* | 72* | 70* | 79* | 37* | 47* | 697 NFkB conf=93*
O=C(Cc1ccc(N2CCNC2=O)cc1)N1CCCC(Nc2cccc(F)c2)C1 (stereo not drawn) | -53 | 64* | . | 53 | 27 | 59* | 14 | 17 | 41* | -48
CCOC(=O)[C@H]1[C@H]2COc3ccc(Br)cc3[C@@H]2N2C(=O)c3ccc(Cl)cc3NC(=O)[C@@]12C | 30 | . | -14 | 21 | 18 | 3 | . | . | . | .
Cc1ccc(C(=O)c2cc([N+](=O)[O-])ccc2N2CCCCC2)c(C)c1 | -131 | 69* | . | 59* | 34 | 66* | 55* | 53* | 60* | 16
Cc1ccc(/C=C2/CCc3c([nH]c4ccccc34)C2=O)cc1 | -255 | -180 | . | -49 | -39 | -156 | -91 | . | . | . | 697 NFkB conf=-181
CCOC(=O)c1oc2ccc(S(=O)(=O)n3nc(-c4ccc(Cl)cc4)cc3N)cc2c1C | -61 | 27 | 7 | 54 | 47 | 38 | . | 8 | 18 | -11
O=C1OC2(CCCCC2)OC(=O)C1=CNc1nc2ccccc2s1 | -14 | -8 | 6 | -1 | -1 | -13 | . | . | . | .
CCCCC(=O)NC(c1ccc(Cl)cc1)c1ccc2cccnc2c1O (stereo not drawn) | -18 | 56 | 52* | 89* | 86* | 51* | 80* | 88* | 37* | 88*
O=C(NNc1ccnc2cc(Cl)ccc12)C1CCCCC1 | 0 | -1 | -36 | 77* | 84 | 69* | 64* | 76* | 35* | 34*
CN(C)CCCNS(=O)(=O)c1ccc(N2CCN(Cc3ccc4c(c3)OCO4)CC2)c([N+](=O)[O-])c1 | -6 | -8 | . | 54 | 81 | 62* | 27 | 39 | 22 | 0
CCCCC(=O)NC(c1ccc(N(C)C)cc1)c1ccc2cccnc2c1O (stereo not drawn) | -23 | 62* | 55 | 88* | 93* | 54* | 77* | 86* | 37* | 93*
